Inhibition data for three molecules are collected here from ChEMBL document CHEMBL1961873, “Compounds: GSK PKIS; Assays: Nanosyn kinase panel” (2012).

The target in experiment [1] is T1, Serine/threonine-protein kinase Nek9 (Homo sapiens) (UniProt Q8TD19).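 Further: each value is a mean percent inhibition of NEK9.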
T1 sequence (whole entry): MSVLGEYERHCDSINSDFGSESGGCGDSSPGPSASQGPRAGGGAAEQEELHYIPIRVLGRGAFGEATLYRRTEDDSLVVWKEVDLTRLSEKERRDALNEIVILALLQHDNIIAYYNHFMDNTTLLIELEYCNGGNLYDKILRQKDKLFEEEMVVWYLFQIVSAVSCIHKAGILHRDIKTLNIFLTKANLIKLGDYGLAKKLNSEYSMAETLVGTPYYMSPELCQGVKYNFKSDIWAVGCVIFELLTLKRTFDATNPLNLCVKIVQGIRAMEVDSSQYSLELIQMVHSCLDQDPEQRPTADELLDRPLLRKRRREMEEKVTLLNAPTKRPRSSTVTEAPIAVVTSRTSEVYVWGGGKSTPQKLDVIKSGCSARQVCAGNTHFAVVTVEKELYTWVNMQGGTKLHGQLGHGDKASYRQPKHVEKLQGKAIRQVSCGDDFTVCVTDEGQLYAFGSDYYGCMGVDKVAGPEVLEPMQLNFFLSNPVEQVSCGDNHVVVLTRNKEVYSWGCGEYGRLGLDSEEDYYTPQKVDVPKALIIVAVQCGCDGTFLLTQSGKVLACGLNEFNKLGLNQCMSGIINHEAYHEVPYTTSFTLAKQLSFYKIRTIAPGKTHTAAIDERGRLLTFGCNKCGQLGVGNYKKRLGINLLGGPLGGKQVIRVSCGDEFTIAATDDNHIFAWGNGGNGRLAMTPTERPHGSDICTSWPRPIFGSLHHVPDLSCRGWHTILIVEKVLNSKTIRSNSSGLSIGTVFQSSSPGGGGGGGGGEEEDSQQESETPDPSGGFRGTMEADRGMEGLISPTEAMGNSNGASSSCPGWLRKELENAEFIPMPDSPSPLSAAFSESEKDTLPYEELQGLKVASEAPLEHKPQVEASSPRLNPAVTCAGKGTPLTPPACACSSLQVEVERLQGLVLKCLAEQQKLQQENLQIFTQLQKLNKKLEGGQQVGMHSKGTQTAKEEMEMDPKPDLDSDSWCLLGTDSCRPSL
As to conditions: at 1 µM.

The target of experiment [2] is Serine/threonine-protein kinase PLK1 (Homo sapiens) (UniProt P53350). As to conditions: at 0.1 µM.
The target is the same in experiment [3]. The note with it: at 1 µM.
For experiment [4], the target named is T2, Dual specificity protein kinase TTK (Homo sapiens) (UniProt P33981).
T2 sequence (whole entry): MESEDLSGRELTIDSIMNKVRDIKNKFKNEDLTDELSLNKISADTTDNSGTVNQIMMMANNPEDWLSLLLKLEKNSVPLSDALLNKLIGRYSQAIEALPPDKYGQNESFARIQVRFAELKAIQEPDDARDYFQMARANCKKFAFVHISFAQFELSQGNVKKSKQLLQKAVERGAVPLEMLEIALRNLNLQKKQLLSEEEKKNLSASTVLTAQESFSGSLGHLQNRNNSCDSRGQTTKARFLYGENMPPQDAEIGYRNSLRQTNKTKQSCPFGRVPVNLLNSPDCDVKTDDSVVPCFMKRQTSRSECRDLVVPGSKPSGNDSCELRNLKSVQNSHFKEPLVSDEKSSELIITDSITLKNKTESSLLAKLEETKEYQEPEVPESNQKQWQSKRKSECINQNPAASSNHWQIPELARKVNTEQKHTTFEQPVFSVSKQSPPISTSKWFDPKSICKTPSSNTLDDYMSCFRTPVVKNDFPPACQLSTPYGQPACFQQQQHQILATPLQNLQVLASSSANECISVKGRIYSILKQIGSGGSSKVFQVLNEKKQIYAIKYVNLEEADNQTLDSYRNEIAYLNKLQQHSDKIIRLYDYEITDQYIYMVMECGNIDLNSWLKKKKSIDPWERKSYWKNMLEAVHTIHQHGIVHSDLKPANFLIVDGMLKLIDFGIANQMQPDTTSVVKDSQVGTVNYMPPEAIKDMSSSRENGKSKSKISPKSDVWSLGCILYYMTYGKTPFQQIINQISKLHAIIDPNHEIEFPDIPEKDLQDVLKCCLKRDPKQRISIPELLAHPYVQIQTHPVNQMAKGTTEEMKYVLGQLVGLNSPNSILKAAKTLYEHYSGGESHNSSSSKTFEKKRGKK
As to conditions: at 0.1 µM.

Experiment [5] relates to T3, Receptor-type tyrosine-protein kinase FLT3 (Homo sapiens), P36888 [D835Y].
T3 sequence (whole entry): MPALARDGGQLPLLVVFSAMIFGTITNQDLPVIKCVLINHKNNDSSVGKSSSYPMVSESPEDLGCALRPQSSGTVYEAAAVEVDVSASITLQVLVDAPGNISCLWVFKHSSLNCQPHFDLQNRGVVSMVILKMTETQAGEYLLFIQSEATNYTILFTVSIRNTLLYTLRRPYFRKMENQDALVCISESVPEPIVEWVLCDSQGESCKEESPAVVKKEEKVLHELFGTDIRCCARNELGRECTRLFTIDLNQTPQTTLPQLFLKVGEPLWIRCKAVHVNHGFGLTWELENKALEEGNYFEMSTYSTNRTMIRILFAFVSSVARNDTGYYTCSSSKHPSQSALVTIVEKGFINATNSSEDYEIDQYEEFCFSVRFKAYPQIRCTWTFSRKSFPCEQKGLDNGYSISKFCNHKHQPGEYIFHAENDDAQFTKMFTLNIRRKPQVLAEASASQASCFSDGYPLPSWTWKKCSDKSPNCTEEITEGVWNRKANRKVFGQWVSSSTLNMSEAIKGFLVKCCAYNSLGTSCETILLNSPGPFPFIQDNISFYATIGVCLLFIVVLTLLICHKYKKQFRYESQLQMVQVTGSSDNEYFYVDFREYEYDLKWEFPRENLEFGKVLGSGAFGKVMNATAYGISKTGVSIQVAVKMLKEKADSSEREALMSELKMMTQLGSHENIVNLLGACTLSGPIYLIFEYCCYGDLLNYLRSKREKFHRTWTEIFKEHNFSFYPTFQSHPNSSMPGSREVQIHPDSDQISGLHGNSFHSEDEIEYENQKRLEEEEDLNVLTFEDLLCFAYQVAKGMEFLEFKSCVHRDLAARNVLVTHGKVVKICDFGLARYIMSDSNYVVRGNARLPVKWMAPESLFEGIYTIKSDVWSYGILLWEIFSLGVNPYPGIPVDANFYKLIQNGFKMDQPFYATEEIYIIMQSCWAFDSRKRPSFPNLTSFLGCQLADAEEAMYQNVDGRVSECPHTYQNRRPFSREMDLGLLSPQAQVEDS
The note with it: at 1 µM.

Experiment [6] concerns the target Vascular endothelial growth factor receptor 3 (Homo sapiens) (UniProt P35916). As to conditions: at 0.1 µM.
Experiment [7] has the same target. The note with it: at 1 µM.
Experiment [8] concerns the target Macrophage colony-stimulating factor 1 receptor (Homo sapiens) (UniProt P07333). The note with it: at 0.1 µM.
For experiment [9] the target is unchanged. The note with it: at 1 µM.
Experiment [10] addresses Tyrosine-protein kinase Fyn (Homo sapiens) (UniProt P06241). As to conditions: at 0.1 µM.
Experiment [11] shares this target. As to conditions: at 1 µM.
In experiment [12] the target is Tyrosine-protein kinase HCK (Homo sapiens) (UniProt P08631). As to conditions: at 0.1 µM.
Tyrosine-protein kinase HCK (Homo sapiens), sequence (P08631 2-526 limits assumed): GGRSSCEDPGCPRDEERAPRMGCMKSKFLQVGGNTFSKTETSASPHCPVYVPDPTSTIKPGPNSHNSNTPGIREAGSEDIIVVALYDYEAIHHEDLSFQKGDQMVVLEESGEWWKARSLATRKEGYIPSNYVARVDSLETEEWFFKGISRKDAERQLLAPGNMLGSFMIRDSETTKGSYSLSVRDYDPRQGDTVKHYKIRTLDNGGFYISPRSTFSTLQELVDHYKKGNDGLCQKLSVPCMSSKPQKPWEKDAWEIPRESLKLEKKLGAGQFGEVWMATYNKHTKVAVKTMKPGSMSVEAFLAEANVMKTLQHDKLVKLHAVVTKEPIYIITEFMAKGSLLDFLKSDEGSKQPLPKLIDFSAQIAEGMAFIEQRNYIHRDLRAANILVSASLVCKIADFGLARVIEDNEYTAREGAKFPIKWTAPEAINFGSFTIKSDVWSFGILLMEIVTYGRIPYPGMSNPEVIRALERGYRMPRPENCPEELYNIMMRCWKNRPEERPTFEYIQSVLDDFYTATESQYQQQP
The target is the same in experiment [13]. The note with it: at 1 µM.
Experiment [14] has as its target Insulin-like growth factor 1 receptor (Homo sapiens) (UniProt P08069). The note with it: at 0.1 µM.
Experiment [15] shares this target. The note with it: at 1 µM.
The target in experiment [16] is Insulin receptor (Homo sapiens) (UniProt P06213). As to conditions: at 0.1 µM.
Experiment [17] shares this target. The note with it: at 1 µM.
In experiment [18] the target is Insulin receptor-related protein (Homo sapiens) (UniProt P14616). The note with it: at 0.1 µM.
Insulin receptor-related protein (Homo sapiens), sequence (P14616 27-742 limits assumed): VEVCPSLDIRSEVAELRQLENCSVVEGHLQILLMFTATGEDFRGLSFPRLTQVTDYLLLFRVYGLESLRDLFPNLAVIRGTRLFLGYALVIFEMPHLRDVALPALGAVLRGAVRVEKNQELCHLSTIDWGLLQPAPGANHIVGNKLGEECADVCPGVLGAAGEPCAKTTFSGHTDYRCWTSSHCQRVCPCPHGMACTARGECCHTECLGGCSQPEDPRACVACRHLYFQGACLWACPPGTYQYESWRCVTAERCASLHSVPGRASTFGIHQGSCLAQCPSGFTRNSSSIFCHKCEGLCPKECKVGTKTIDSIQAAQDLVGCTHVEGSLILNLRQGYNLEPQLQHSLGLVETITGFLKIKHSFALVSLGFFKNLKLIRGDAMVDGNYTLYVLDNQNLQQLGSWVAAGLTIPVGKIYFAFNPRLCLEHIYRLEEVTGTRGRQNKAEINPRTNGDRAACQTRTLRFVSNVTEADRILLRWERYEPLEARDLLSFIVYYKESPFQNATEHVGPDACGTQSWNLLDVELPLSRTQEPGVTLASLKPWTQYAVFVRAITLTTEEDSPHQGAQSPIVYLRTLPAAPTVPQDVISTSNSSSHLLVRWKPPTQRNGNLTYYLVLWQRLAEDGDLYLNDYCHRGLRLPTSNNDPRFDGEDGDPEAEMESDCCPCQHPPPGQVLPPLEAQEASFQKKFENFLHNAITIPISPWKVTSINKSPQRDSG
Insulin receptor-related protein (Homo sapiens), sequence (P14616 747-1297 limits assumed): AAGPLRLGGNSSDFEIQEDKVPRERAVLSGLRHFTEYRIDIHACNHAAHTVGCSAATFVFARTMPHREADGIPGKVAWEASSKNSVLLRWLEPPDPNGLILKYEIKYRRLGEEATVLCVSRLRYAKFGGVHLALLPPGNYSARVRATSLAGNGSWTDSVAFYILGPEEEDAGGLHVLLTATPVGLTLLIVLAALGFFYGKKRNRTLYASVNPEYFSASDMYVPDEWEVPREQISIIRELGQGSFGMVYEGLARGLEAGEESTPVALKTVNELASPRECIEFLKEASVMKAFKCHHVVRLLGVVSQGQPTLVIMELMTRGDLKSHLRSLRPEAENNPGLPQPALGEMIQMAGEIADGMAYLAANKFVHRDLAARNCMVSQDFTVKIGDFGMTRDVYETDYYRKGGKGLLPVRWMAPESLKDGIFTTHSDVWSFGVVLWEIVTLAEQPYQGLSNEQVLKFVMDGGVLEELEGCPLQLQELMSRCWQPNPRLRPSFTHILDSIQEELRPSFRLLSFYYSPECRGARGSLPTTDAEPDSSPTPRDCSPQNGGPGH
Experiment [19] has the same target. As to conditions: at 1 µM.
Experiment [20] concerns the target T4, Tyrosine-protein kinase ITK/TSK (Homo sapiens) (UniProt Q08881).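 Further: mean percent inhibition of ITK from the GSK PKIS screen.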
T4 sequence (whole entry): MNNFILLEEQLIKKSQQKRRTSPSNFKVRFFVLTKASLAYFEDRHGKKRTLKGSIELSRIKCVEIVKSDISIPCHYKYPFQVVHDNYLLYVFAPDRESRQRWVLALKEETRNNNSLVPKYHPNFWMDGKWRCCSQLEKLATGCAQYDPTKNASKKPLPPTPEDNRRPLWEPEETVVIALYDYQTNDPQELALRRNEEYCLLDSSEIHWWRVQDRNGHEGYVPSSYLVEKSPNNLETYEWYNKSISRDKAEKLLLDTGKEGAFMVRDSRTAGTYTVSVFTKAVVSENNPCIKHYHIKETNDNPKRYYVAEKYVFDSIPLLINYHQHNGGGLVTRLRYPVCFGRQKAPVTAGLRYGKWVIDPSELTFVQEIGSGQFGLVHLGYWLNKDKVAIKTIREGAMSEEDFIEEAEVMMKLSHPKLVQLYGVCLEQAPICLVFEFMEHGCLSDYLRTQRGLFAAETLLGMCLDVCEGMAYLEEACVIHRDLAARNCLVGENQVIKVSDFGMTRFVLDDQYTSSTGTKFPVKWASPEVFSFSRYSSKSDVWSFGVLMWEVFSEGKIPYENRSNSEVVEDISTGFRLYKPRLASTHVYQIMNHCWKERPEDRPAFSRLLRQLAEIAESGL
As to conditions: at 0.1 µM.

Insulin-like growth factor 1 receptor (Homo sapiens), sequence (P08069 31-736 limits assumed): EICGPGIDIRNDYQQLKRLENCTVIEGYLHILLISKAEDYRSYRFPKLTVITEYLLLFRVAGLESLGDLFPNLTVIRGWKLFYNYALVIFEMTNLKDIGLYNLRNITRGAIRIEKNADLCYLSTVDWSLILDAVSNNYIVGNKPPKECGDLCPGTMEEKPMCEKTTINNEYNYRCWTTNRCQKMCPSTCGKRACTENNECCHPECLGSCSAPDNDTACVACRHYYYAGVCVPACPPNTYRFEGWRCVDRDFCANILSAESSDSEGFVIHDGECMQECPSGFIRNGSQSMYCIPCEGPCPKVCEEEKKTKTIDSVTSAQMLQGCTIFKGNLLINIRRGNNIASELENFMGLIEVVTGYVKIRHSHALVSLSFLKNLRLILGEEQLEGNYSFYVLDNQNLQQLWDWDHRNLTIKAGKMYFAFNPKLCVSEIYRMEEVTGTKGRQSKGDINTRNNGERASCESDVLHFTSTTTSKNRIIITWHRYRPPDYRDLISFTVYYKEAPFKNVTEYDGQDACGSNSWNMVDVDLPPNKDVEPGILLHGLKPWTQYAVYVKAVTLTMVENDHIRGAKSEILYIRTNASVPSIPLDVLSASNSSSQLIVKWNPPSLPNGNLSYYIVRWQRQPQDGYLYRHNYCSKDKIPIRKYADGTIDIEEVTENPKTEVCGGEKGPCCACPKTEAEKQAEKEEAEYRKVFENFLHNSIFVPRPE
Insulin-like growth factor 1 receptor (Homo sapiens), sequence (P08069 741-1367 limits assumed): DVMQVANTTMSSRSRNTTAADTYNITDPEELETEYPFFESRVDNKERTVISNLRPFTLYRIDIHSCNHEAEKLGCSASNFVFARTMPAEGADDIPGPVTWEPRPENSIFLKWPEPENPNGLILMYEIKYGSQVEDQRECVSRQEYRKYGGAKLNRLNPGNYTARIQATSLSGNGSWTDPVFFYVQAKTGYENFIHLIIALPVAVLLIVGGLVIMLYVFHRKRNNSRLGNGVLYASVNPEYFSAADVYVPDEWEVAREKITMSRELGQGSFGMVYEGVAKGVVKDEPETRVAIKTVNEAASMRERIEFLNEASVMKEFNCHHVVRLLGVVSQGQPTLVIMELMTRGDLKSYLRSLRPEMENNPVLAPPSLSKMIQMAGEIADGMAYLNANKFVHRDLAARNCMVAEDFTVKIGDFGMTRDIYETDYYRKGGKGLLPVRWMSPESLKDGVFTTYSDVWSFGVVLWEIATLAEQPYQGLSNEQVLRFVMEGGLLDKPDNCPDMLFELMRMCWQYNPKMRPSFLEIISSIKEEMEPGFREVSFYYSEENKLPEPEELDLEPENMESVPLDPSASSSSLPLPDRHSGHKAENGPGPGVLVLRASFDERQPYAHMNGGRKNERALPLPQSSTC
Macrophage colony-stimulating factor 1 receptor (Homo sapiens), sequence (P07333 whole entry): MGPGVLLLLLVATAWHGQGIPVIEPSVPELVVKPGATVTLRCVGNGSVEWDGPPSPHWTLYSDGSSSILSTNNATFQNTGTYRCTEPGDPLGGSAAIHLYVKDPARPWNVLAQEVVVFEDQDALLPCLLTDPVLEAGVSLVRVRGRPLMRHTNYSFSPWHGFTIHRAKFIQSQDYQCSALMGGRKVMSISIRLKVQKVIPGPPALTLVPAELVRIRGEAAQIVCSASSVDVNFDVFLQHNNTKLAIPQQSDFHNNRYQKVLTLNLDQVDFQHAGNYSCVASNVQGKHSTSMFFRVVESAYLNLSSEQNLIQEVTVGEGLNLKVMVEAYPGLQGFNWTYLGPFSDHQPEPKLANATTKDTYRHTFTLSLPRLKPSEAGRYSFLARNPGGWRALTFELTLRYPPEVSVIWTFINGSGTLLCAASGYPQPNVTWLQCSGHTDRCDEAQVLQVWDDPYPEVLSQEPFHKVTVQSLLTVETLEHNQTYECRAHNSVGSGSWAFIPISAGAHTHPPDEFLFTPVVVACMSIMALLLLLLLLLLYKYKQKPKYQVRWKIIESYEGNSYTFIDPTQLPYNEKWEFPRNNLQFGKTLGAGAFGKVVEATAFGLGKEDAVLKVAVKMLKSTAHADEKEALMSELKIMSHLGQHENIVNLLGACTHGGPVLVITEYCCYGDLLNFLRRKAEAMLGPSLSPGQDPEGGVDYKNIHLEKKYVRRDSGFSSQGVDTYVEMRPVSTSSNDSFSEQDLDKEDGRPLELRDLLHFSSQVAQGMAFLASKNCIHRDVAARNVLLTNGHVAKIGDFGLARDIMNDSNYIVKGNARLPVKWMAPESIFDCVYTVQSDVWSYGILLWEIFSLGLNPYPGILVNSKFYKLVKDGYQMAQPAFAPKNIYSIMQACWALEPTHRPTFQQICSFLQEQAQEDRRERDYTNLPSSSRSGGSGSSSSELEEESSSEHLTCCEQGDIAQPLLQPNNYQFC
Tyrosine-protein kinase Fyn (Homo sapiens), sequence (P06241 2-537 limits assumed): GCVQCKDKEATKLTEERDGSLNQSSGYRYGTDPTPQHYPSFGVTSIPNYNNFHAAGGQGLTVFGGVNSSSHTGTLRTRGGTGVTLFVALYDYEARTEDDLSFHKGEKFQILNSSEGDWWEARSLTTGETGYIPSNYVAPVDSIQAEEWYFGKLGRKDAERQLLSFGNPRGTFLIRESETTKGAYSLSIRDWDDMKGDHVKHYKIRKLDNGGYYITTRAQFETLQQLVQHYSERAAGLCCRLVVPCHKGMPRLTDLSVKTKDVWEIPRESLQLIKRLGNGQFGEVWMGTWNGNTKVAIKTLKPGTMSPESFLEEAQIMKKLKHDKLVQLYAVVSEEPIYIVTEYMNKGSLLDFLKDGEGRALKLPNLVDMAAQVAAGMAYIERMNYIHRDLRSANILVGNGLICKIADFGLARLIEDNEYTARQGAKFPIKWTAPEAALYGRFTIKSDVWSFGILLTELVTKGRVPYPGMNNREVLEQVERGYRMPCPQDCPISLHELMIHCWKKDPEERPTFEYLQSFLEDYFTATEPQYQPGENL

In the case of `Cc1nnc(-c2ccc(C)c(-c3ccc(C(=O)Nc4cccc(C#N)c4)cc3)c2)o1`, the inhibition was 6.96% in experiment [1]; 2.65% in [2]; 1.18% in experiment [3]; 3.88% in experiment [4]; 1.89% in experiment [5]; -1.08% in [6]. For the same molecule, the inhibition was 1.02% in experiment [7]; -0.4% in [8]; 0.77% in [9]; 3.8% in experiment [10]; 3.47% in [11]; 4.32% in experiment [12]. In addition, the inhibition was 5.14% in experiment [13]; 1.24% in experiment [14]; 0.79% in experiment [15]; 4.34% in experiment [16]; 3.89% in experiment [17]; -0.6% in experiment [18]. The inhibition in [19] turned out to be 1.65%; in [20] it was 0.98%.
Take `NC(=O)c1cccc(Nc2nccc(Nc3cccc4[nH]ncc34)n2)c1`: the inhibition is 7.1% in experiment [1]; -1.69% in experiment [2]; 3.37% in experiment [3]; -7.5% in [4]; 37.5% in [5]; 5.01% in experiment [6]. Further, the inhibition in experiment [7] is 33.4%; in experiment [8] it was 3.46%; in [9], 34.1%; in experiment [10], 85.9%; in [11], 96.1%; in [12], 64%. For the same molecule, the inhibition in experiment [13] was 84.6%; in experiment [14], -0.89%; in experiment [15] it was 15.5%; in experiment [16] it was -2.6%; in experiment [17], 16.8%; in experiment [18] it was -0.86%. Besides, the results for the inhibition in [19] and in [20] were 0.93% and -0.33%, respectively.
In the case of `COc1cc(C=NNc2ncnc3c2cnn3-c2ccccc2)ccc1O`, the inhibition turned out to be 1.08% in experiment [1]; 2.41% in [2]; 3.03% in experiment [3]; 3.02% in experiment [4]; 56.8% in [5]; 5.09% in experiment [6]. Further, the inhibition in [7] turned out to be 24.4%; in experiment [8], 7.04%; in experiment [9], 26.8%; in experiment [10] it was 11%; in experiment [11], 47.5%; in experiment [12], 8.92%. Besides, the inhibition in experiment [13] is 41.6%; in [14], 1.72%; in [15], 3.81%; in experiment [16], 3.42%; in experiment [17], 2.58%; in experiment [18], 3.25%. The inhibition in experiment [19] was found to be 2.41%; in [20], 1.47%.
